This note sets out measurements from ChEMBL document CHEMBL3988442, “University of Dundee, Small-Polar-MMV Screening Library” (2021).

Among all 48,000 compounds or so, about 13,000 (27%) showed an effect of 50% or more. Some of the results follow.

This test concerns Wolbachia pipientis. Description: Anti-Wolbachia Cell-Based Screen. It counts as functional. Details: scale not given: in the data most compounds retested in dose-response had high values. The note with it: 5 µM.
For `CCC(O)CN1CCN(C(=O)Cc2c(C)nc(C)[nH]c2=O)CC1` (configuration not stated), the “Percent Effect” value turned out to be -7.478%.

With `O=C1[C@H]2CN(Cc3ccoc3)C[C@@H]2CCN1Cc1cccnc1`, the “Percent Effect” value is listed as -2.353%.

With `O=C(Cc1ccc(-n2cccn2)cc1)N1CCN2CCCCC2C1` (configuration not stated), the “Percent Effect” value is 0.2002%.

In the case of `O=C(O)C(F)(F)F.O=C(O)C(F)(F)F.OCCN1CC2(CCN(c3ccccc3)C2)C1`, the “Percent Effect” value is 6.244%.

With `CNc1cc(C2CCCNC2)nc(C)n1.Cl.Cl` (configuration not stated), the “Percent Effect” value came out at 69.51%.

For the molecule `O=C(C1CC1)N1CCc2c(ncnc2N2CCN3CCCC3C2)C1` (configuration not stated), the “Percent Effect” value is given as 16.5%.

In the case of `Cc1csc([C@H]2C[C@@H]3CCN(Cc4cc(C)on4)C[C@H]3O2)n1`, the “Percent Effect” value was 115.5%.

Regarding `Cc1cccc(CN2C[C@@H]3COC[C@]3(COCC(=O)N(C)C)C2)n1.O=C(O)C(F)(F)F.O=C(O)C(F)(F)F`, the “Percent Effect” value is 109.1%.

As for `Cc1nc(CN2CCO[C@H]3[C@@H](OCc4ccccn4)CC[C@@H]32)cs1.O=C(O)C(F)(F)F.O=C(O)C(F)(F)F`, the “Percent Effect” value is given as 8%.

As for `COCCN1CCC12CCN(C(=O)Cc1cccs1)C2.O=C(O)C(F)(F)F` (configuration not stated), the “Percent Effect” value is reported as 10.38%.

On to `Cn1ccnc1NC[C@@H]1CCC[C@@H]2CN(Cc3cccnc3)C[C@@H]21.O=C(O)C(F)(F)F`, for which the “Percent Effect” value was determined as 109.4%.

As for `Clc1ccc(-n2nnnc2C2(NCc3ccco3)CCCCC2)cc1`, the “Percent Effect” value is reported as 73.59%.

As to `CC(C)(C)n1cc(C(=O)NCCCn2ccnc2)c2cccnc21`, the “Percent Effect” value is listed as 3.37%.

Turning to `CCC(O)CN1CCN(C(=O)Cc2nc(-c3ccco3)oc2C)CC1` (configuration not stated), the “Percent Effect” value turned out to be -5.833%.

Turning to `Cc1cnc(N2CCN3C[C@H](OCc4ccccn4)C[C@H]3C2)nc1.O=C(O)C(F)(F)F.O=C(O)C(F)(F)F`, the “Percent Effect” value is recorded as 0.855%.

Regarding `COCCNC1(c2ccc(Cl)cc2)CCOCC1`, the “Percent Effect” value was 5.533%.

`CC1COC2(CCN(C(=O)c3ncoc3C(C)C)CC2)O1` (configuration not stated): the “Percent Effect” value was found to be 0.05226%.

On to `COC[C@]12COC[C@H]1CN(Cc1ccc3ccccc3n1)C2.O=C(O)C(F)(F)F.O=C(O)C(F)(F)F`, for which the “Percent Effect” value was -16.09%.

For the molecule `O=C(NC[C@H]1C[C@@H]2CCN1C[C@@H]2CN1CCCCC1)Nc1ccsc1`, the “Percent Effect” value is reported as 3.271%.

Regarding `c1cc(NC2CC3(CCN(Cc4cc[nH]n4)C3)C2)ncn1` (configuration not stated), the “Percent Effect” value is on record as -10.13%.

Regarding `Cc1cc(C(=O)NCC(=O)N2CCOCC2)nn1C(C)(C)C`, the “Percent Effect” value was 90.04%.

As for `Cc1ncc2c(n1)CCCC2NC(=O)c1cnn(Cc2ccccc2)c1` (configuration not stated), the “Percent Effect” value is recorded as 108%.

Regarding `COc1ccc(C(=O)C2CCCN(Cc3ccncc3)C2)c(OC)c1` (configuration not stated), the “Percent Effect” value is -2.027%.

Turning to `Cc1cc(CN2C[C@@H]3COC[C@]3(CNS(C)(=O)=O)C2)no1.O=C(O)C(F)(F)F`, the “Percent Effect” value is recorded as -0.4635%.

As to `CCc1ccccc1OCCNCCc1c[nH]cn1`, the “Percent Effect” value was found to be -3.829%.

For the molecule `O=C(c1cccc(-n2cnnn2)c1)N1CCC2(CC1)OCCO2`, the “Percent Effect” value is listed as 106.4%.

For `CC(C)(C)n1ncc2c1NC(=O)CSC2c1ccsc1` (configuration not stated), the “Percent Effect” value worked out at 129%.

Consider `CCc1cnc(N2CC3(CCN(Cc4ccsc4)C3)C2)nc1.O=C(O)C(F)(F)F`, for which the “Percent Effect” value is reported as 18.1%.

For the molecule `CCS(=O)(=O)N1CCN(CC2CC2)c2ncccc2C1`, the “Percent Effect” value amounted to 115%.

Consider `Cn1cc(CN2CCC3(CC2)C(=O)Nc2ccccc23)cn1.O=C(O)C(F)(F)F`, for which the “Percent Effect” value is recorded as -7.765%.

As to `Cc1ccc(CN2CCO[C@H]3[C@@H](OCc4cccnc4)CC[C@@H]32)o1.O=C(O)C(F)(F)F.O=C(O)C(F)(F)F`, the “Percent Effect” value was determined as 111.1%.

`O=C1NC[C@H]2CN(C3CCOCC3)CCN12`: the “Percent Effect” value was -8.801%.

In the case of `CCOCCCNC(=O)c1cn(C(C)(C)C)c2ncccc12`, the “Percent Effect” value came to 117.9%.

For the molecule `CSc1ncc(CN2C[C@H]3CC[C@@H]2CN(C2CCOCC2)C3)cn1`, the “Percent Effect” value is recorded as -8.939%.

As to `COc1ncccc1CN1CCC2(CC1)COCCN2C.O=C(O)C(F)(F)F.O=C(O)C(F)(F)F`, the “Percent Effect” value is -5.344%.

On to `O=C(c1ccno1)N1CC[C@@H]2CN(C3CCOCC3)CCO[C@@H]2C1`, for which the “Percent Effect” value came to 85.56%.

Regarding `O=C(O)C(F)(F)F.c1ccc(NC[C@@H]2CCC[C@@H]3CN(Cc4nccs4)C[C@@H]32)nc1`, the “Percent Effect” value stood at -15.69%.

For the molecule `CC1CCN(C[C@H]2CN3CC[C@H]2C[C@@H]3CNC(=O)Nc2ccsc2)CC1`, the “Percent Effect” value is 0.4847%.

For the molecule `CC[C@@H]1N(Cc2ccncc2)CCC[C@]12CCC(=O)N2C.O=C(O)C(F)(F)F.O=C(O)C(F)(F)F`, the “Percent Effect” value was determined as 105.4%.

Consider `COC[C@]12COC[C@H]1CN(Cc1cccnc1OC)C2`, for which the “Percent Effect” value was found to be 3.857%.

Turning to `Cc1cccc(CN2CCC3(CCCN(CC(=O)N(C)C)C3)C2)n1.O=C(O)C(F)(F)F` (configuration not stated), the “Percent Effect” value is reported as 2.241%.

With `CCC(C(=O)N1CCCSCC1)N1CCCC1=O` (configuration not stated), the “Percent Effect” value is on record as 0.6755%.

In the case of `Cc1ccc(N2CC[C@@H]3CN(Cc4cccc(C)n4)C[C@@H]3C2)nn1.O=C(O)C(F)(F)F`, the “Percent Effect” value was -3.12%.

On to `O=C(Cn1ccc2c(Cl)cccc21)N1CCC2(CC1)OCCO2`, for which the “Percent Effect” value is 11.16%.

Take `O=C1N(Cc2ccccn2)C[C@H]2CN(C3CCC3)CCN12`: the “Percent Effect” value is -6.605%.

As for `CCc1noc(CN2CCN(C(=O)Cc3ccc(F)cc3)CC2)n1`, the “Percent Effect” value is given as -6.192%.

For the molecule `Cc1noc(C)c1CN1C[C@H]2CN(Cc3cccc(F)c3)C[C@H]2C1.O=C(O)C(F)(F)F.O=C(O)C(F)(F)F`, the “Percent Effect” value came to 97.06%.

For the molecule `O=C(c1ccc2c(c1)OCO2)N1CCC(C(=O)O)(c2ccccc2)CC1`, the “Percent Effect” value was 117.1%.

Consider `O=C(O)C(F)(F)F.O=C(O)C(F)(F)F.c1cnc(NC[C@H]2OC[C@@H]3CCN(Cc4ccsc4)C[C@@H]32)nc1`, for which the “Percent Effect” value was found to be 103.6%.

For `Cc1nc(C2(NCc3ccc(C#N)cc3F)CCCCC2)no1`, the “Percent Effect” value is 2.337%.

Regarding `CC[C@@H]1N(Cc2ccccn2)CCC[C@]12CCC(=O)N2CCOC`, the “Percent Effect” value is on record as 95.06%.

As to `CN1CCN2C(=O)N(c3ccccc3)C[C@H]2C1`, the “Percent Effect” value is recorded as 3.165%.

Take `CC(C)n1[nH]c(=O)c2c1NC(=O)CSC2c1cccc(OCC(N)=O)c1` (configuration not stated): the “Percent Effect” value was 107.3%.

Take `CCOc1ncccc1C(=O)N1CCN(C)C2(CCN(C)CC2)C1`: the “Percent Effect” value was -9.489%.

For the molecule `Cc1noc(C)c1CN1C[C@H](OCC2CC2)[C@H]2OCCC[C@H]21.O=C(O)C(F)(F)F`, the “Percent Effect” value is 2.314%.

Regarding `O=C(CC[C@@H]1CCCN2CCCC[C@H]12)NCCc1cc(O)ncn1`, the “Percent Effect” value was -16.08%.

`Cc1cccc(CN2C[C@@H]3COC[C@H](NS(C)(=O)=O)[C@@H]3C2)n1.O=C(O)C(F)(F)F.O=C(O)C(F)(F)F`: the “Percent Effect” value was 86.62%.

For the molecule `CCN1CCCC12CCCN(c1ncccn1)C2.O=C(O)C(F)(F)F` (configuration not stated), the “Percent Effect” value was 1.763%.

`CN(C)c1nccc(N2CCO[C@H]3CN(Cc4ccsc4)C[C@H]32)n1.O=C(O)C(F)(F)F`: the “Percent Effect” value is 12.89%.

`O=C(O)C(F)(F)F.O=C1[C@H]2CN(Cc3ccccc3)C[C@H]2CN1c1cncnc1`: the “Percent Effect” value came to 5.118%.

For the molecule `CN(C)c1cc(C2CCCNC2)ccn1.Cl.Cl` (configuration not stated), the “Percent Effect” value is recorded as 113.5%.

Consider `Cc1cc(CN2C[C@@H]3CN(C(=O)c4ccsc4)CCO[C@@H]3C2)no1.O=C(O)C(F)(F)F`, for which the “Percent Effect” value was 15.19%.
